LAP4 TOR yeast: modulators of LAP4-GFP expression in yeast, primary screen, S. cerevisiae, multiplex flow cytometry, MLPCN library; actives 0.34% (n = 320,000); GFP response vs DMSO, % at 10 µM; 3 h; median GFP as percent of DMSO wells;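 active means GFP response vs DMSO above a set limit, about the screen mean plus 3 SD, cut at about 150% in these data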
MEP2-GFP yeast: modulators of MEP2-GFP levels in yeast, primary screen, S. cerevisiae, multiplex flow cytometry, MLPCN library | S. cerevisiae MEP2-GFP strain, 3 h; 100% = DMSO control level | actives 0.51% (n = 330,000) | GFP response vs DMSO, % at 10 µM;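 active means GFP response versus DMSO above a set limit, roughly screen mean plus 3 SD, cut at about 180% in these data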;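 further: median GFP fluorescence of the barcode-gated MEP2-GFP cells per well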
RPL19A TOR yeast: RPL19A-GFP expression modulators in yeast, primary screen, cell-based, S. cerevisiae, multiplex flow cytometry, MLPCN. actives 0.3% (n = 330,000). percent response vs DMSO, % at 10 µM. S. cerevisiae RPL19A-GFP strain, 3 h; active compounds read low;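 active means percent response vs DMSO below 50%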;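 further: median channel GFP fluorescence of the barcoded RPL19A-GFP strain; ratio of sample median GFP to plate DMSO average so 100% = DMSO; lower means less RPL19A-GFP as with rapamycin TOR inhibition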
CIT2 TOR yeast: modulators of CIT2-GFP expression in yeast, primary screen, S. cerevisiae, GFP fusion, multiplex flow cytometry, MLPCN library; GFP response vs DMSO, % at 10 µM; AID 2029, 2009; S. cerevisiae CIT2-GFP strain, 3 h; 100 means same as DMSO wells; actives 0.065% (n = 320,000);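 active means GFP response relative to DMSO above a set limit, near the screen mean plus 3 SD, cut at about 150% in these data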;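 further: ratio of well median GFP fluorescence to mean of DMSO wells on the plate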
Efflux pump inh: inhibitors of Candida efflux pumps in yeast, primary screen, S. cerevisiae, Nile Red, multiplex; S. cerevisiae Candida pump triplex; inhibition, % at 10 µM; actives 0.44% (n = 330,000); AID 485275, 2010;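 active means plate passing quality check with inhibition over a set limit, or well fluorescence over plate mean plus 4 SD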;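 further: Nile Red retained in pooled yeast measured as flow cytometry median fluorescence; 0% = buffer negative control and 100% = Enniatin B positive control; higher means more Nile Red kept so more efflux inhibition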
AGP1 TOR yeast: modulators of AGP1-GFP expression in yeast TOR pathway, primary screen, cell-based, multiplex flow cytometry, S. cerevisiae, MLPCN library; 3 h; GFP as percent of DMSO wells; GFP response vs DMSO, % at 10 µM; actives 0.02% (n = 320,000);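 active means GFP response relative to DMSO above a set limit, near screen average plus 3 SD, cut at about 150% in these data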;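 further: median GFP channel fluorescence of the gated AGP1 strain per well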
LAP4-GFP pick2: LAP4-GFP expression modulators in yeast, confirmation, cell-based, second cherry pick, flow cytometry | shares compounds with LAP4 TOR yeast | S. cerevisiae LAP4-GFP strain, 3 h | GFP response vs DMSO, % at 10 µM | actives 20% (n = 590) | AID 2621, 2010;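 active means GFP signal as percent of the solvent control above about 150%, meaning raised reporter expression, limit read from the data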;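 further: ratio of well median GFP fluorescence to plate DMSO mean so 100% = DMSO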
MEP2 cherry2: modulators of MEP2-GFP levels in yeast, confirmation, S. cerevisiae, flow cytometry GFP, second cherry picks | GFP response vs DMSO, % at 10 µM | S. cerevisiae MEP2-GFP strain, 3 h | shares compounds with LAP4 TOR yeast | AID 2622, 2010 | actives 10% (n = 590);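 active means GFP signal above 150% of the solvent control wells, that is a rise of more than half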;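 further: median channel GFP fluorescence of all gated yeast cells per well; ratio of median GFP to plate DMSO average so 100% = DMSO level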
RPL19A-GFP pick2: RPL19A-GFP modulators in TOR pathway yeast, confirmation, cell-based, S. cerevisiae, flow cytometry, second cherry pick; AID 2623, 2010; GFP response vs DMSO, % at 10 µM; shares compounds with LAP4 TOR yeast; S. cerevisiae RPL19A-GFP strain, 3 h; active compounds read low; 100% means same as DMSO wells; actives 3% (n = 590);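 active means under 65% GFP response relative to DMSO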;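 further: median GFP channel fluorescence per well over the all cells gate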
CIT2-GFP pick2: modulators of CIT2-GFP expression in yeast, confirmation, flow cytometry, second cherry pick, single plex. actives 8% (n = 590). S. cerevisiae CIT2-GFP strain, 3 h; DMSO control wells read 100%. shares compounds with LAP4 TOR yeast. AID 2624, 2010. GFP response vs DMSO, % at 10 µM;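 active means GFP response vs DMSO above about 150%, limit read from the data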;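 further: median green fluorescence per well over all gated yeast cells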
AGP1-GFP pick2: AGP1-GFP expression modulators, hit retest, confirmation, cell-based, flow cytometry, S. cerevisiae, cherry pick set 2; 590 tested, under 10 active; percent response vs DMSO, % at 10 µM; S. cerevisiae AGP1-GFP strain, 3 h; shares compounds with LAP4 TOR yeast;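 active means over 150 percent of DMSO response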;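 further: median GFP channel fluorescence over all cells without mother daughter split; sample median GFP divided by mean DMSO control so 100% equals DMSO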
s288c autofluor: compound autofluorescence in yeast s288c, dose response, artefact control for yeast TOR pathway GFP screen, s288c strain; AID 2757, 2010; fluorescence change (kMESF span) at 33 µM; S. cerevisiae s288c, 520 nm autofluorescence, flow cytometry, 3 h; active compounds read high; zero means same as solvent-only cells; shares compounds with LAP4 TOR yeast; 610 tested, under 10 active;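 active means fluorescence span over the dose series, or activity score, above about 33, limit read from the data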
Yeast autofl DR: autofluorescence of compounds in yeast s288c, dose response, artefact control for yeast TOR pathway GFP screen, primary hits, KU SAR, s288c parental; shares compounds with LAP4 TOR yeast; S. cerevisiae s288c parental, compound autofluorescence, flow cytometry, 3 h; fluorescence change (span) at 33 µM; 110 tested, under 10 active;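 active means fluorescence change span, or the activity score built from it, above 25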
TORC1 bypass: wild-type yeast growth inhibition sparing TORC1 bypass cells, mechanism study for yeast TOR pathway GFP screen, BY4741 wild type, TORC1 bypass strain; growth rating (0-3) at 30 µM; AID 504456, 2011; S. cerevisiae BY4741 spot growth rating, 48-72 h; active compounds read low; shares compounds with LAP4 TOR yeast; 120 tested, under 10 active;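 active means growth rating at most 1 for wild type yeast while the TORC1 bypass strain still grows fully, rated 3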
Yeast cmpd fluor: compound fluorescence in yeast efflux pump counter-screen | shares compounds with Efflux pump inh | S. cerevisiae AD/pABC3, flow cytometry | fluorescence ratio to DMSO, % at 10 µM | actives 4% (n = 1,700) | AID 588517;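 active means fluorescence ratio to DMSO above its plate's cutoff, the plate mean ratio plus 5 SD, cut at about 210% in these data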;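 further: unstained yeast with no Nile Red so the signal is compound autofluorescence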
Mdr1 pump inh: inhibitors of Candida albicans Mdr1 efflux, confirmation, flow cytometry, singleplex, Cherry Pick1 set. inhibition, % at 10 µM. actives 1% (n = 1,700). S. cerevisiae AD/CaMDR1, Nile Red efflux. shares compounds with Efflux pump inh; in the data active means inhibition above about 26%;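 further: 0% = DMSO vehicle and 100% = reference inhibitor; higher means more Nile Red retained so more efflux inhibition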
CaCdr2 efflux inh: inhibitors of Candida albicans Cdr2 efflux pump, confirmation, S. cerevisiae AD/CaCDR2, flow cytometry, cherry pick 1, singleplex. shares compounds with Efflux pump inh. Nile Red retention. Nile Red retention ratio vs DMSO, % at 10 µM. actives 4% (n = 1,700); in the data active means Nile Red retention ratio vs DMSO above about 190%;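 further: higher ratio means more blocking of Cdr2 efflux of the dye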
Cdr1 pump inh: inhibitors of Candida albicans Cdr1 efflux pump, confirmation, S. cerevisiae AD/CaCDR1, flow cytometry, cherry pick 1, singleplex. Nile Red efflux. inhibition, % at 10 µM. AID 588522, 2011. shares compounds with Efflux pump inh. actives 1% (n = 1,700);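 active means inhibition above the screen-wide mean plus twice its standard deviation, cut at about 32% in these data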
Active calls of the source: *; x = no result given; [ ] = another dose, or the depositor's remark. In the library only some 1.3% were active in any assay of this set; here they are far more common.

SMILES | LAP4 TOR yeast | MEP2-GFP yeast | RPL19A TOR yeast | CIT2 TOR yeast | Efflux pump inh | AGP1 TOR yeast | LAP4-GFP pick2 | MEP2 cherry2 | RPL19A-GFP pick2 | CIT2-GFP pick2 | AGP1-GFP pick2 | s288c autofluor | Yeast cmpd fluor | Mdr1 pump inh | CaCdr2 efflux inh | Cdr1 pump inh | others
CC(=O)Nc1ccc(C(=O)NNC(=O)c2cccc(C)c2)cc1 | 82 | 94 | 94 | 94 | 0 | 87 | x | x | x | x | x | x | x | x | x | x
Cc1ccc(C(=O)O)cc1N=Cc1cc(Br)cc(Br)c1O | 180* | 90 | 80 | 62 | 0 | 79 | 166* | 166* | 71 | 139 | 105 | 0.7 | x | x | x | x
O=C(NCC1CCCN1S(=O)(=O)c1cccs1)C(=O)Nc1cccc(F)c1 (stereo not given) | 108 | 98 | 95 | 90 | 0 | 107 | x | x | x | x | x | x | x | x | x | x
COc1ccc(CNS(=O)(=O)c2c(C)[nH]c(C)c2C(=O)N2CCCCC2)cc1 | 86 | 85 | 93 | 93 | 0 | 91 | x | x | x | x | x | x | x | x | x | x
CC(=O)N(\C=C/C=C/C=C1\Sc2ccccc2C1=O)c1ccccc1 | 167* | 283* | 113 | 200* | 5.7* | 105 | x | x | x | x | x | 10 | 297* | 0 | 149 | 0
O=C(Nc1ccc(Cl)cc1)ON=C1CCCC1 | 130 | 100 | 72 | 88 | 0 | 49 | 199* | 150 | 85 | 224* | 68 | 0.81 | x | x | x | x
CCN(CC)C1=CC2=CC(=C(C#N)C#N)CCC2CC1 (stereo not given) | 197*[may fluoresce green] | 297*[may fluoresce green] | 140 | 310*[may fluoresce green] | 3.4* | 123 | 354* | 470* | 128 | 434* | 120 | x | 155 | 1 | 225* | 1
CC(C)(C)c1cc(C(c2cccnc2)N2CCN(CCO)CC2)cc(C(C)(C)C)c1O (stereo not given) | 161* | 99 | 89 | 95 | 0.4* | 83 | x | x | x | x | x | 24 | 90 | 0 | 87 | 0
CCCCN(C)C1=CC2=CC(=C(C#N)C#N)CCC2CC1 (stereo not given) | 190* | 335* | 126 | 207* | 5.5* | 123 | 489* | 821* | 152 | 619* | 133 | x | 231 | 1 | 282* | 1
COCCCNc1nc(N)c([N+](=O)[O-])c(Nc2cccc(F)c2)n1 | x | x | x | x | x | x | x | x | x | x | x | x | x | x | x | x | Yeast autofl DR=0.16;TORC1 bypass=3
CCCn1c(SCC(=O)NNC(=O)c2ccc(C)cc2)nnc1C(C)C | 93 | 98 | 105 | 111 | 0 | 101 | x | x | x | x | x | x | x | x | x | x
C=CCn1c(C)c(/C=C/c2cc[n+](C)cc2)c2ccccc21 | 171* | 286* | 129 | 241* | 1.4* | 117 | x | x | x | x | x | 5.1 | 684* | 3 | 133 | 2
COc1cccc(-c2cc(C(F)(F)F)nc(N3CCOCC3)n2)c1 | 108 | 111 | 106 | 108 | 0 | 110 | x | x | x | x | x | x | x | x | x | x
O=[N+]([O-])c1cc(F)c2cccnc2c1O | 185* | 114 | 93 | 103 | 0 | 115 | x | x | x | x | x | 0.72 | x | x | x | x
C/C(=C\c1ccccc1)C(=O)Nc1ccc(Cl)cn1 | 83 | 112 | 104 | 116 | 0 | 103 | x | x | x | x | x | x | x | x | x | x
NC(=O)C1=C[C@@H](c2csc3ccccc23)C[C@@H](OCCCCO)O1 | 116 | 107 | 117 | 99 | 0 | 104 | x | x | x | x | x | x | x | x | x | x
O=C(N/N=C/c1ccncc1)NC12CC3CC(CC(C3)C1)C2 | 112 | 101 | 98 | 99 | 0 | 105 | x | x | x | x | x | x | x | x | x | x
CCOc1ccc(NC(=O)CSc2nncc(=O)n2N)cc1 | 122 | 108 | 103 | 110 | 0 | 110 | x | x | x | x | x | x | x | x | x | x
Cc1ccc(C(=O)N2CCC3(CC2)Oc2ccc(Cl)cc2C(=O)C32CC(c3ccc(Cl)cc3)=NO2)s1 (stereo not given) | 97 | 100 | 100 | 103 | 0 | 104 | x | x | x | x | x | x | 98 | 0 | 112 | 0
